PubChem BioAssay (EPA / NIEHS)
Calls of active or inactive are those of the source. Rule for the calls: active = hit-call score of the fitted dose curve at least 0.9, where 1 is the maximum; inactive = score below 0.9.

What was measured:
Details in all cases: mRNA level, 48 h; actives raise or lower the signal
[1] = read-out: Alkaline Phosphatase, Placental (ALPP) gene, ALPP (gene 250); experiment: LTEA_HepaRG_ALPP: Life Technologies and Expression Analysis (LTEA) Assay for Alkaline Phosphatase, Placental (ALPP) gene using HepaRG (AID 2283468)
Outline: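 Differentiated human HepaRG cells were plated and cultured 48 h, then exposed in duplicate for 48 h in serum-free induction medium to eight half-log concentrations from 100 uM in 0.5% DMSO. ALPP mRNA was measured by TaqMan qRT-PCR, normalized to ACTB, GAPDH, POLR2A.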

[2] = read-out: Bcl-2 (BAD) gene, BAD (gene 572); experiment: LTEA_HepaRG_BAD: Life Technologies and Expression Analysis (LTEA) Assay for Bcl-2 (BAD) gene using HepaRG (AID 2283469)
Outline: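 Read-out: qRT-PCR of BAD mRNA, normalized to three housekeeping genes. Human HepaRG cultures got 48 h chemical exposure in 0.5% DMSO, duplicate eight-point half-log series topping at 100 uM. Gain or loss of signal fitted versus DMSO vehicle.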

[3] = read-out: Bcl-2 (BAX) gene, BAX (gene 581); experiment: LTEA_HepaRG_BAX: Life Technologies and Expression Analysis (LTEA) Assay for Bcl-2 (BAX) gene using HepaRG (AID 2283470)
Outline: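 Human HepaRG cells treated in duplicate for 48 h across eight concentrations (max 100 uM, 0.5% DMSO); BAX expression measured by qRT-PCR.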

[4] = read-out: adenosine kinase (ADK) gene, ADK (gene 132); experiment: LTEA_HepaRG_ADK: Life Technologies and Expression Analysis (LTEA) Assay for adenosine kinase (ADK) gene using HepaRG (AID 2283471)
Outline: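 Following 48 h exposure of HepaRG cells in 0.5% DMSO (top concentration 100 uM, duplicate wells), ADK mRNA induction or suppression was measured by qRT-PCR, normalised to ACTB/GAPDH/POLR2A, and fitted bidirectionally relative to vehicle.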

[5] = read-out: Alpha-fetoprotein (AFP) gene, AFP (gene 174); experiment: LTEA_HepaRG_AFP: Life Technologies and Expression Analysis (LTEA) Assay for Alpha-fetoprotein (AFP) gene using HepaRG (AID 2283472)
Outline: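 Measures AFP mRNA change in HepaRG after 48 h chemical exposure (8 half-log concentrations, highest 100 uM, 0.5% DMSO). Fold change relative to DMSO, fitted in both directions.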

BCL2L11 (gene 10018) = experiment: LTEA_HepaRG_BCL2L11: Life Technologies and Expression Analysis (LTEA) Assay for Bcl-2 (BCL2L11) gene using HepaRG (AID 2283473)
Outline: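 Differentiated human HepaRG cells in serum-free induction medium were exposed in duplicate for 48 h to eight concentrations (top 100 uM, half-log steps, 0.5% DMSO). BCL2L11 mRNA was quantified by TaqMan qRT-PCR, normalized to ACTB/GAPDH/POLR2A, bidirectional fit versus DMSO.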

[6] = read-out: Apolipoprotein A-V (APOA5) gene, APOA5 (gene 116519); experiment: LTEA_HepaRG_APOA5: Life Technologies and Expression Analysis (LTEA) Assay for Apolipoprotein A-V (APOA5) gene using HepaRG (AID 2283474)
Outline: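 Differentiated human HepaRG cells were exposed in duplicate for 48 h to eight half-log concentrations from 100 uM in 0.5% DMSO. APOA5 mRNA was quantified by TaqMan qRT-PCR, normalized to ACTB, GAPDH and POLR2A, and fitted bidirectionally against DMSO.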

[7] = read-out: Apoptosis regulator Bcl-2 (Homo sapiens) (UniProt P10415); experiment: LTEA_HepaRG_BCL2: Life Technologies and Expression Analysis (LTEA) Assay for Bcl-2 gene using HepaRG (AID 2283475)
Outline: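 Each chemical was tested in duplicate on HepaRG cultures held in serum-free induction medium for 48 h, highest concentration 100 uM with half-log dilutions. Transcript levels came from multiplexed qRT-PCR, normalised to housekeeping genes; activity was scored in either direction relative to DMSO.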

[8] = read-out: Bcl-2 (BID) gene, BID (gene 637); experiment: LTEA_HepaRG_BID: Life Technologies and Expression Analysis (LTEA) Assay for Bcl-2 (BID) gene using HepaRG (AID 2283476)
Outline: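 Assay used HepaRG hepatic cells treated 48 h in serum-free medium with half-log dilutions from 100 uM. Endpoint: BID mRNA, qRT-PCR, normalized to ACTB/GAPDH/POLR2A.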

Caspase-3 (Homo sapiens) = Caspase-3 (Homo sapiens) (UniProt P42574); experiment: LTEA_HepaRG_CASP3: Life Technologies and Expression Analysis (LTEA) Assay for cysteine-aspartic acid protease (CASP3) using HepaRG (AID 2283477)
Caspase-3 (Homo sapiens), sequence (P42574 whole entry, looked up): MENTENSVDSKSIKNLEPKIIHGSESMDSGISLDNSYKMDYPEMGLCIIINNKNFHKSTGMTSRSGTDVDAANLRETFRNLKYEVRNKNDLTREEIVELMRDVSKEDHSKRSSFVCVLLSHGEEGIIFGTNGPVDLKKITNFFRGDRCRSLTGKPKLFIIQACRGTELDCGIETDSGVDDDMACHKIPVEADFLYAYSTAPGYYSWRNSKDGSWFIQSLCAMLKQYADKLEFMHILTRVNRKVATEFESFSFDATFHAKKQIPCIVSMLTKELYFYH
Outline: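 Differentiated human HepaRG cells in serum-free induction medium were exposed 48 h to 8-point half-log concentrations from 100 uM (0.5% DMSO vehicle). CASP3 mRNA was measured by qRT-PCR, normalised to ACTB, GAPDH and POLR2A, with bidirectional fitting against DMSO.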

[9] = read-out: Cytochrome P450 (CYP24A1), CYP24A1 (gene 1591); experiment: LTEA_HepaRG_CYP24A1: Life Technologies and Expression Analysis (LTEA) Assay for Cytochrome P450 (CYP24A1) using HepaRG (AID 2283478)
Outline: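 Differentiated HepaRG cells, pre-cultured 48 h, were exposed in duplicate for 48 h in serum-free induction medium to 8 half-log concentrations (top 100 uM, 0.5% DMSO). CYP24A1 mRNA was quantified by TaqMan qRT-PCR, normalized to ACTB/GAPDH/POLR2A, fitted bidirectionally versus DMSO.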

[10] = read-out: Cytochrome P450 (CYP1A2), CYP1A2 (gene 1544); experiment: LTEA_HepaRG_CYP1A2: Life Technologies and Expression Analysis (LTEA) Assay for Cytochrome P450 (CYP1A2) using HepaRG (AID 2283479)
Outline: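 Differentiated human HepaRG cells in serum-free induction medium were exposed in duplicate for 48 h to 8-point half-log concentrations up to 100 uM in 0.5% DMSO. CYP1A2 mRNA measured by qRT-PCR, normalized to ACTB, GAPDH, POLR2A; bidirectional fit vs DMSO.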

[11] = read-out: cysteine-aspartic acid protease (CASP8), CASP8 (gene 841); experiment: LTEA_HepaRG_CASP8: Life Technologies and Expression Analysis (LTEA) Assay for cysteine-aspartic acid protease (CASP8) using HepaRG (AID 2283480)
Outline: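 CASP8 transcript measured by TaqMan qRT-PCR with ACTB/GAPDH/POLR2A normalization, after 48 h chemical exposure of HepaRG cells in serum-free induction medium. Eight concentrations, top 100 uM, half-log steps, 0.5% DMSO vehicle; fits in both directions versus DMSO.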

[12] = read-out: Cytochrome P450 (CYP2B6), CYP2B6 (gene 1555); experiment: LTEA_HepaRG_CYP2B6: Life Technologies and Expression Analysis (LTEA) Assay for Cytochrome P450 (CYP2B6) using HepaRG (AID 2283481)
Outline: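 Differentiated HepaRG cells, serum-free induction medium, exposed 48 h in duplicate to 8-point half-log concentrations from 100 uM in 0.5% DMSO. CYP2B6 mRNA by qRT-PCR, normalized to ACTB, GAPDH, POLR2A; bidirectional fit versus DMSO.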

[13] = read-out: Cytochrome P450 2C19 (Homo sapiens) (UniProt P33261); experiment: LTEA_HepaRG_CYP2C19: Life Technologies and Expression Analysis (LTEA) Assay for CYP2C19 using HepaRG (AID 2283482)
Outline: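 Differentiated human HepaRG cells were exposed for 48 h in serum-free induction medium to 8 concentrations (top 100 uM, half-log steps, 0.5% DMSO). CYP2C19 mRNA was measured by qRT-PCR, normalized to ACTB/GAPDH/POLR2A, and fitted bidirectionally against DMSO.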

CYP2C8 (gene 1558) = experiment: LTEA_HepaRG_CYP2C8: Life Technologies and Expression Analysis (LTEA) Assay for CYP2C8 using HepaRG (AID 2283483)
Outline: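 CYP2C8 expression measured by TaqMan qRT-PCR and normalized to three housekeeping genes. HepaRG cultures were treated for 48 h with an eight-point half-log series topping at 100 uM, vehicle 0.5% DMSO, duplicates; fitted both directions against DMSO.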

CYP2C9 (gene 1559) = experiment: LTEA_HepaRG_CYP2C9: Life Technologies and Expression Analysis (LTEA) Assay for CYP2C9 using HepaRG (AID 2283484)
Outline: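 CYP2C9 transcript level, quantified by TaqMan qRT-PCR against three housekeeping genes, was fitted bidirectionally relative to 0.5% DMSO. HepaRG cultures were treated 48 h, in duplicate, at eight half-log concentrations topping at 100 uM.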

CYP2E1 (gene 1571) = experiment: LTEA_HepaRG_CYP2E1: Life Technologies and Expression Analysis (LTEA) Assay for CYP2E1 using HepaRG (AID 2283485)
Outline: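 Assay uses 48 h exposure of HepaRG hepatic cells, eight concentrations to 100 uM. Expression of CYP2E1 is quantified by TaqMan qRT-PCR with ACTB, GAPDH and POLR2A normalization; curves fitted in both directions relative to vehicle.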

CYP4A11 (gene 1579) = experiment: LTEA_HepaRG_CYP4A11: Life Technologies and Expression Analysis (LTEA) Assay for CYP4A11 using HepaRG (AID 2283486)
Outline: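 Differentiated HepaRG cells, serum-free induction medium, exposed 48 h in duplicate to 8-point half-log series from 100 uM in 0.5% DMSO. CYP4A11 mRNA measured by qRT-PCR, normalized to ACTB, GAPDH, POLR2A; bidirectional fit versus DMSO.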

[14] = read-out: Cytochrome P450 3A4 (Homo sapiens) (UniProt P08684); experiment: LTEA_HepaRG_CYP3A4: Life Technologies and Expression Analysis (LTEA) Assay for CYP3A4 using HepaRG (AID 2283487)
Outline: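 In a human hepatic line (HepaRG), duplicate wells were treated 48 h with up to 100 uM chemical in half-log dilutions. Endpoint: CYP3A4 mRNA induction or loss relative to 0.5% DMSO vehicle, by qRT-PCR.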

Measured: AC50

Cytochrome P450 2C19 (Homo sapiens), sequence (P33261 whole entry, looked up): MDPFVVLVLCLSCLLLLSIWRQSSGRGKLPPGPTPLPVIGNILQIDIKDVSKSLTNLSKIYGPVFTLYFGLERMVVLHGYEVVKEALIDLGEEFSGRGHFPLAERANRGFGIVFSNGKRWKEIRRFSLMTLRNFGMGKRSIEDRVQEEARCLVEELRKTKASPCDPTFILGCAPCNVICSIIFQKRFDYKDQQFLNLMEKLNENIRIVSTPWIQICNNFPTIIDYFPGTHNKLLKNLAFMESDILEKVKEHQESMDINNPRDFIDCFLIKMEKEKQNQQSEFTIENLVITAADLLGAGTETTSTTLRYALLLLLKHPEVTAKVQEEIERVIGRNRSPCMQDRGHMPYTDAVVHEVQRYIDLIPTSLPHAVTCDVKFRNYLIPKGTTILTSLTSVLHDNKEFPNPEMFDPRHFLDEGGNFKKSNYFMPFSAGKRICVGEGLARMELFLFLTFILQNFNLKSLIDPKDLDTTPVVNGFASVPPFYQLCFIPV
Apoptosis regulator Bcl-2 (Homo sapiens), sequence (P10415 whole entry, looked up): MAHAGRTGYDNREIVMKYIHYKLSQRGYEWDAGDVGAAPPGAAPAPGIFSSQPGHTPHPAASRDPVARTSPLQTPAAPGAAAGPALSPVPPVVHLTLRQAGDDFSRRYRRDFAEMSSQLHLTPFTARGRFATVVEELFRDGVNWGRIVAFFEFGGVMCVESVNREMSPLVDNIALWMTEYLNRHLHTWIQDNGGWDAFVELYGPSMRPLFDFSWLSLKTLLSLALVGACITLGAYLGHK
Cytochrome P450 3A4 (Homo sapiens), sequence (P08684 whole entry, looked up): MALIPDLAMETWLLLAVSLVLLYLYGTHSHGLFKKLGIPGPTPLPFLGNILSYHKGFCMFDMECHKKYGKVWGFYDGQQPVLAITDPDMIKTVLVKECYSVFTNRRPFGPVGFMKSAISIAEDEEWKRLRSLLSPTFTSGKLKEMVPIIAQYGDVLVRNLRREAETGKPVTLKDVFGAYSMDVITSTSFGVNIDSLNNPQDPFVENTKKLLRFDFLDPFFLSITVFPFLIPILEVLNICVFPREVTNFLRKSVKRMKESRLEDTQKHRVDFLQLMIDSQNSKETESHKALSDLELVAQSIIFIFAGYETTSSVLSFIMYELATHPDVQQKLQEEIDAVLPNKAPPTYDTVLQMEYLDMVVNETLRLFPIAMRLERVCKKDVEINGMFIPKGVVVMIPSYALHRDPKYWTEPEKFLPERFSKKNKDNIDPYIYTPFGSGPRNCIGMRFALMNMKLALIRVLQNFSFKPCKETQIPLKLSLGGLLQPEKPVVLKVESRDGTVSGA

Cc1ccc([N+](=O)[O-])cc1N
active: [10] 26.8 µM | [12] 18.4 µM | CYP2E1 (gene 1571) 32.4 µM
inactive: all other assays above

Nc1ccc(C(=O)O)cc1
active: [10] 50 µM
inactive: all other assays above

C1CNCCN1
inactive: all assays above
